The panel holds about 79,000 compounds, 15% with a hit somewhere; the sample as a whole holds those more often. Rule as the data show it: active = growth inhibition above about 70%; inactive = the rest.
Experiments:
[1] = NCI Yeast Anticancer Drug Screen. Data for the rad50 strain (AID 155);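 also: 0% = growth of vehicle-only cultures of the same strain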; conditions: S. cerevisiae rad50 strain growth inhibition; at 50.0 µM; stronger effect = higher value
Method in brief: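 Genetically altered yeast (DNA repair pathway); compound treatment; growth inhibition vs vehicle ctrl.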

[2] = NCI Yeast Anticancer Drug Screen. Data for the mec2-1 strain (AID 157); conditions: S. cerevisiae mec2-1 strain, at 50.0 µM, stronger effect = higher value
Method in brief: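 Each compound was tested on mec2-1 yeast, a strain altered in DNA damage repair or cell cycle control. Growth inhibition is reported relative to vehicle.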

[3] = NCI Yeast Anticancer Drug Screen. Data for the sgs1 mgt1 strain (AID 161);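 also: 0% = growth of cultures given vehicle only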; conditions: S. cerevisiae sgs1 mgt1 strain, at 50.0 µM, stronger effect = higher value
Method in brief: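 Mutant yeast exposed to compound; growth scored against vehicle-only wells.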

[4] = NCI Yeast Anticancer Drug Screen. Data for the cln2 rad14 strain (AID 165);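 also: 0% = growth equal to vehicle treated cultures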; conditions: S. cerevisiae cln2 rad14 strain, at 50.0 µM, stronger effect = higher value
Method in brief: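 Test compounds were added to cln2 rad14 yeast cultures; inhibition of growth was then determined by comparison with vehicle treatment.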

[5] = NCI Yeast Anticancer Drug Screen. Data for the bub3 strain (AID 167); conditions: S. cerevisiae bub3 mutant strain, at 50.0 µM, stronger effect = higher value
Method in brief: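 Yeast carrying a defined mutation is treated with each compound, and growth is compared with that of vehicle-exposed cells to give inhibition.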

[6] = NCI Yeast Anticancer Drug Screen. Data for the mlh1 rad18 strain (AID 175); conditions: S. cerevisiae mlh1 rad18 strain growth inhibition; at 50.0 µM; stronger effect = higher value
Method in brief: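 Inhibition values reflect reduced growth of mutant yeast versus vehicle-treated controls following compound exposure; the mutations affect DNA damage repair.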

Measured: growth inhibition

CN1CCC2(CC1)C(=O)N(Cc1ccccc1)C(=O)C2c1ccccc1 (stereo not drawn)
inactive: [1] -9.95% | [2] -6.95% | [3] -6% | [4] 6.05% | [5] 3.4% | [6] -13.4%

CC(C)(C)n1c(=O)n(-c2ccccc2)n(C(C)(C)C)c1=O
inactive: [1] 45.5% | [2] -11.8% | [3] -28.2% | [4] 3% | [5] -27.7% | [6] -11%

Cc1ccccc1N1C(=O)[N+]2(CCCCC2)N=C1[O-]
inactive: [1] -11.1% | [2] 2.2% | [3] -13.3% | [4] -42.5% | [5] -3.9% | [6] -12.6%

CCOC(OCC)C(=O)NNC(C)C
inactive: [1] 15.4% | [2] -7.85% | [3] -2.15% | [4] -39.9% | [5] 10% | [6] -13.9%

N#Cc1ccccc1C(Cl)(Cl)c1cnccn1
inactive: [1] 9.9% | [2] -6.85% | [3] -10.7% | [4] 29.9% | [5] -0.4% | [6] 20.1%

C/C=C/C(=O)OCCC[N+](C)(C)C
inactive: [1] 8.8% | [2] 12.3% | [3] 2.8% | [4] -0.95% | [5] 13.9% | [6] -23.8%

CC1(C)OC(=O)C=C[C@@]2(C)C1CC(=O)C1(C)C2CCC2(C)C(c3ccoc3)OC(=O)[C@H]3O[C@]321 (stereo partly drawn)
inactive: [1] 2.55% | [2] -24.3% | [3] 11.3% | [4] 9.95% | [5] -7% | [6] -6.25%

C/C(=N/O)c1cccc([N+](=O)[O-])c1
inactive: [1] -10.7% | [2] 15.5% | [3] -4.95% | [4] -14.3% | [5] -3.6% | [6] -7.15%

COc1cc(C(=O)OCCOC(=O)c2ccc(O)c(OC)c2)ccc1O
inactive: [1] 45.4% | [2] 13.8% | [3] 25.4% | [4] -25.5% | [5] 51.7% | [6] 40.5%

COC(=O)[C@@H]1CON(Cc2ccccc2)C1CC1(C)OCCO1 (stereo partly drawn)
inactive: [1] 0.85% | [2] -7.3% | [3] 23.8% | [4] 0.6% | [5] 7.35% | [6] 8.45%

Cc1cc(-c2cscn2)c(O)c([N+](=O)[O-])c1
inactive: [1] 3.05% | [2] 3.9% | [3] 27.2% | [4] 12.4% | [5] 1.5% | [6] 7.6%

COC(=O)c1ccccc1NN=Nc1ccccc1Cl
inactive: [1] 3.5% | [2] -17.7% | [3] -0.95% | [4] 8.3% | [5] 6.4% | [6] 11.1%

Nc1cccc(N=[N+]([O-])c2cccc(N)c2)c1
inactive: [1] 18.9% | [2] 8.05% | [3] -10.5% | [4] -22.1% | [5] 12.2% | [6] 27.6%

CN(CCC(=O)c1ccc2ccccc2c1)Cc1ccccc1
inactive: [1] 16.4% | [2] 3% | [3] 27.4% | [4] -1.45% | [5] 8% | [6] 20.7%

C1CNCCNCCN1
inactive: [1] 7.65% | [2] -1.05% | [3] 10.1% | [4] 21.1% | [5] 25.5% | [6] -4.3%

CC(C)(C)OC(=O)NCC(O)CNC(=O)OC(C)(C)C
inactive: [1] -1.25% | [2] -6.6% | [3] -45.8% | [4] -26% | [5] -22.9% | [6] -24.6%

COC(=O)C12OCC34C(CC(C(C)=O)C(C)(CC(=O)O)C3C(O)C1O)OC(=O)C(OC(=O)/C=C(\C)C(C)C)C24 (stereo not drawn)
inactive: [1] 10% | [2] 21.3% | [3] 0.15% | [4] 9% | [5] 7.6% | [6] 6.95%

CCN(CC)CCCC(C)Nc1ccnc2c(Cl)cccc12 (stereo not drawn)
inactive: [1] 15.7% | [2] 14.3% | [3] 22.4% | [4] 22.6% | [5] 5.2% | [6] 2.4%

CC/C=C(\CCC)C(C#N)(CC)C(=O)OCC (stereo not drawn)
inactive: [1] 9.1% | [2] -33.6% | [3] -21.2% | [4] -7.6% | [5] -24.6% | [6] -9.55%

O=C1OC(=O)c2ccccc21
inactive: [1] 5.25% | [2] -15.2% | [3] -11.4% | [4] -24.8% | [5] -2.2% | [6] 0.05%

O=[N+]([O-])c1ccc(N=NN2CCOCC2)cc1
inactive: [1] -0.55% | [2] 3.5% | [3] -1.4% | [4] -1% | [5] -10.7% | [6] 6.55%

O=[N+]([O-])c1ccc(N/N=C/c2ccccc2O)c([N+](=O)[O-])c1
inactive: [1] 5.05% | [2] 20.5% | [3] 4.8% | [4] -6.8% | [5] 1.05% | [6] 4.2%

Cc1cc2cc3oc(C)cc3cc2o1
inactive: [1] 6.3% | [2] -6.45% | [3] -7.8% | [4] -45.6% | [5] -0.8% | [6] 3.25%

Cc1ccc(N2C(=O)/C(=C/c3ccc(N(CCC#N)CCC#N)cc3)N=C2COc2ccc(Cl)cc2Cl)cc1
inactive: [1] -0.2% | [2] -26.9% | [3] -7.25% | [4] -17.8% | [5] -36.1% | [6] -25.9%

N#CC1(CCCI)CCCC1
inactive: [1] 9.3% | [2] 7.05% | [3] 7.95% | [4] -7.45% | [5] -2.3% | [6] 6.1%

CCOC(=O)c1cnc2cc3c(cc2c1Nc1ccc2c(c1)OCO2)OCO3
inactive: [1] 12.4% | [2] 13.3% | [3] 6.85% | [4] 3.6% | [5] 0% | [6] 20%

O=S(=O)(O)c1cc(S(=O)(=O)O)c2c(Nc3ccnc4ccccc34)ccc(S(=O)(=O)O)c2c1
inactive: [1] -8.25% | [2] -1.3% | [3] -19.2% | [4] 3.6% | [5] -8.45% | [6] 13.8%

C/C(O)=C(/N=Nc1ccc(-c2nc3ccc(C)c(S(=O)(=O)O)c3s2)cc1)C(=O)Nc1ccccc1
inactive: [1] 12.7% | [2] -22.5% | [3] 21.2% | [4] 16% | [5] 19.9% | [6] 26.9%

CC1=CCC(CC=O)C1(C)C (stereo not drawn)
inactive: [1] 9.95% | [2] -1.95% | [3] -6.3% | [4] -43.4% | [5] -6.65% | [6] -3.45%

CCOc1ccc(N)c([N+](=O)[O-])c1
inactive: [1] 4.65% | [2] 21.9% | [3] 22.9% | [4] -34.4% | [5] -7.75% | [6] 3.1%

COc1ccc(Cl)c(C(=O)O)c1
inactive: [1] 19.1% | [2] 6.9% | [3] 4.1% | [4] 21.4% | [5] 6.85% | [6] 28.4%

CNC(=O)NC(c1ccc2c(c1)OCO2)c1cc2c(cc1O)OCO2 (stereo not drawn)
inactive: [1] 10.8% | [2] -2.7% | [3] 13.9% | [4] 14.2% | [5] 19.2% | [6] 24.6%

O=[N+]([O-])c1ccc2cccc3c2c1CC3
inactive: [1] 24.4% | [2] 18.1% | [3] 1.85% | [4] -19.4% | [5] 8.95% | [6] 22.6%

c1ccc(C2=NC3(CCCCC3)N=C2c2ccccc2)cc1
inactive: [1] 27.1% | [2] 12.3% | [3] 6.6% | [4] -32% | [5] 21.2% | [6] 25.1%

Cn1[nH]c(=O)c2ncccc2c1=O
inactive: [1] -4.7% | [2] -10.1% | [3] -13.5% | [4] -87.8% | [5] -10.3% | [6] 4.95%

CCOC(=O)C(Cc1ccc(O)cc1)NC(=O)C(CSC(c1ccccc1)(c1ccccc1)c1ccccc1)NC(c1ccccc1)(c1ccccc1)c1ccccc1 (stereo not drawn)
inactive: [1] 4.85% | [2] 0.8% | [3] -14.8% | [4] -1.65% | [5] -5.05% | [6] 9.55%

CN(C)Cc1ccnc(Cl)n1
inactive: [1] -16.2% | [2] 20.1% | [3] -16.8% | [4] -34.5% | [5] -13.3% | [6] -8.1%

CCC1SC(C)C(=O)NC1=O (stereo not drawn)
inactive: [1] -14.8% | [2] 3.9% | [3] -0.7% | [4] -14.3% | [5] -8.2% | [6] 37.1%

Reference: PubChem BioAssay (NCI)
